For one sequence, binding signal results are on record in paper PMC7862700, “An all-to-all approach to the identification of sequence-specific readers for epigenetic DNA modifications on cytosine”.

Experiment in all cases: DAPPL (digital affinity profiling via proximity ligation, sequencing); 10 mM Tris-HCl pH 7.5, 50 mM NaCl, 1 mM DTT, 4% glycerol, room temperature, 30 min; GST-TFs on glutathione beads, 16-mer random dsDNA library, 0.1% formaldehyde crosslink after washing; high values mean tight binding
Test [1] addresses T1, FLI1 (Homo sapiens, UniProt Q01543 1-452).
T1 sequence: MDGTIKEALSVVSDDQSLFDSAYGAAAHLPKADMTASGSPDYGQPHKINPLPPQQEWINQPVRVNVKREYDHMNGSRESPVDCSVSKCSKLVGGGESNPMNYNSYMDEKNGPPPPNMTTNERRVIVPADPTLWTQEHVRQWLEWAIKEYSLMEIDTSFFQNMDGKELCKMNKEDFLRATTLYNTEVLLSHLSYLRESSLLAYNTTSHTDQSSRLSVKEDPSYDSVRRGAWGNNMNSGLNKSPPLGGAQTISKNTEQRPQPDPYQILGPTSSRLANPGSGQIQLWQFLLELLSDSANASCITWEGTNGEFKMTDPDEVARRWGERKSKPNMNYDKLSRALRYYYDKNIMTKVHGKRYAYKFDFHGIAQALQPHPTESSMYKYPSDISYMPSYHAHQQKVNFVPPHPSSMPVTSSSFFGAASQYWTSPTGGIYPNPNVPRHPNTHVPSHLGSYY
The settings on record: protein: recombinant; tags: N-terminal GST; dsDNA, one strand shown. The procedure, abridged: (§1)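 Sequencing on an Illumina NextSeq500 followed washing, crosslinking with 0.1% formaldehyde, proximity ligation (BsaI/T4 ligase, 1 h, 37 °C) and PCR amplification of pools that had been incubated for 30 min at room temperature with 200 nmole of a random double-stranded 16-mer DNA library in Tris/NaCl/DTT/glycerol buffer. Each pool held DNA-barcoded human transcription factors, expressed in yeast as GST fusions and captured on glutathione beads, plus a tag-only sample. Binding signal is a hexamer's read frequency for a factor divided by its frequency in the tag-only sample.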

The target in test [2] is T2, ELK1 (Homo sapiens, UniProt P19419 1-428).
T2 sequence: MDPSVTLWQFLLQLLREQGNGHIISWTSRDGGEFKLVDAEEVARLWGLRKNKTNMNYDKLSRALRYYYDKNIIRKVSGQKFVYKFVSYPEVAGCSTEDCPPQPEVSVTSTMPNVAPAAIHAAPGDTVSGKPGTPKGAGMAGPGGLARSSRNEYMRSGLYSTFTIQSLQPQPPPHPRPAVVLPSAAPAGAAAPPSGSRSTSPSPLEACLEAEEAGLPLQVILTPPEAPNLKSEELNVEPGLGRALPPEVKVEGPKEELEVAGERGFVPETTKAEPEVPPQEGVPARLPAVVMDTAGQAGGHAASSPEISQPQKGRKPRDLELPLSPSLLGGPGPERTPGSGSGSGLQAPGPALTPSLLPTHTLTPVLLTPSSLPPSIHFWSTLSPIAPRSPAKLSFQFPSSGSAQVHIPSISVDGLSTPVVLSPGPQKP
The settings on record: protein: recombinant; tags: N-terminal GST; dsDNA, one strand shown. The procedure, abridged:
as §1

The target of test [3] is T3, GABPA (Homo sapiens, UniProt Q06546 1-454).
T3 sequence: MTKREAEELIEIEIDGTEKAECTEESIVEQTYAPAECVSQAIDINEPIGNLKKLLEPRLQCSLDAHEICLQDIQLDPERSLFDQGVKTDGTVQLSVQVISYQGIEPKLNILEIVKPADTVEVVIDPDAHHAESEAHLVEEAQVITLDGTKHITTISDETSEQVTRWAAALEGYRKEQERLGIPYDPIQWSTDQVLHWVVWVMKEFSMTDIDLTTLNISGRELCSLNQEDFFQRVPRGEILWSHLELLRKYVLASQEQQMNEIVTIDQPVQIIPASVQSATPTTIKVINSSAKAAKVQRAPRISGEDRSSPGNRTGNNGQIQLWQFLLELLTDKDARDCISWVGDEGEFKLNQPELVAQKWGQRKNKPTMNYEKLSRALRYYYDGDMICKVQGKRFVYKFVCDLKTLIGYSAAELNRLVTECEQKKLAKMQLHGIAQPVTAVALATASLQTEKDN
The following applies: protein: recombinant; tags: N-terminal GST; dsDNA, one strand shown. The procedure, abridged: as §1

Test [4] deals with T4, ERG (Homo sapiens, UniProt P11308 1-479).
T4 sequence: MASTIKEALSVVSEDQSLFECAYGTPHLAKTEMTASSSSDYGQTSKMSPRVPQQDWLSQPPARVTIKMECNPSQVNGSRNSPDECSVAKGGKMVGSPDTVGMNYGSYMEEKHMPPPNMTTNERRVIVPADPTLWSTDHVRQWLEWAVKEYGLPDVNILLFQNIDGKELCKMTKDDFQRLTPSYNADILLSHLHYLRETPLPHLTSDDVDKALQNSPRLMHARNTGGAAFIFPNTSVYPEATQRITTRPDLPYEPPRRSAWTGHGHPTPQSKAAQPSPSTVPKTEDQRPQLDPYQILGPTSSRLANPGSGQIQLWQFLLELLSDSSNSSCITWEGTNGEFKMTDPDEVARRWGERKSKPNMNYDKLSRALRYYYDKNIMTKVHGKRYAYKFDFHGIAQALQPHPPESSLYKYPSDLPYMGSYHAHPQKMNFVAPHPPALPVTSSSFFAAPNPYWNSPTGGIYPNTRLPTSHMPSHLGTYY
The following applies: protein: recombinant; tags: N-terminal GST; dsDNA, one strand shown. The procedure, abridged: as §1

In test [5] the target is ELF1 (Homo sapiens, UniProt P32519 1-619). The settings on record: protein: recombinant; tags: N-terminal GST; dsDNA, one strand shown. In short, it runs like this: as §1
ELF1, sequence (P32519 whole entry): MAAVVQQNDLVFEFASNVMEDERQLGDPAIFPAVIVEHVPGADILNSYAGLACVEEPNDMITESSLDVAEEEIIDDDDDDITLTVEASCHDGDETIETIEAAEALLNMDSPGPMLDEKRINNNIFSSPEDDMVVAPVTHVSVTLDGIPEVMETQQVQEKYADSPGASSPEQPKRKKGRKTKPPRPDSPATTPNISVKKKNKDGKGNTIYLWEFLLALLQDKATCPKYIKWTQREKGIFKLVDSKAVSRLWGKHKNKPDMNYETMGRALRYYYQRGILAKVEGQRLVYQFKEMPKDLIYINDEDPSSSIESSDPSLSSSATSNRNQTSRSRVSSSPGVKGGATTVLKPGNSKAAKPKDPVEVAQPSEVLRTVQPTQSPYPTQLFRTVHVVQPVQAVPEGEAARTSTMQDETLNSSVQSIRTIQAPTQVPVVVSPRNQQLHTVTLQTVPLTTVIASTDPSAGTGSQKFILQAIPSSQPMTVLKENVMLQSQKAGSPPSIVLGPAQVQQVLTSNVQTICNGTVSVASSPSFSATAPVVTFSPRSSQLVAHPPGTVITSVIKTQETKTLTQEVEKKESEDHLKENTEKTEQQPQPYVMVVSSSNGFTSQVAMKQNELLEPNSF
The target of test [6] is T5, EHF (Homo sapiens, UniProt Q9NZC4 1-300).
T5 sequence: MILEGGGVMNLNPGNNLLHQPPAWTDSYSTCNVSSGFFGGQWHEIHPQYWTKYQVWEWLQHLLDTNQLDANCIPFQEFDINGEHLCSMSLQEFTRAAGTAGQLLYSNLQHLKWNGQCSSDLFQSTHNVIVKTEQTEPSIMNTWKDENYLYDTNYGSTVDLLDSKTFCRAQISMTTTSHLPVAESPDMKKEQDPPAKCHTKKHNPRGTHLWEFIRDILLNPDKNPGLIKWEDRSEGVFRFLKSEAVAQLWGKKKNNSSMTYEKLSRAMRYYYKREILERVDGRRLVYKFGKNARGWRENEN
The following applies: protein: recombinant; tags: N-terminal GST; dsDNA, one strand shown. The procedure, abridged:
as §1

Test [7] addresses SPIB (Homo sapiens, UniProt Q01892 1-262). The settings on record: protein: recombinant; tags: N-terminal GST; dsDNA, one strand shown. The procedure, abridged:
as §1

Test [8] has as its target T6, ELK3 (Homo sapiens, UniProt P41970 1-407).
T6 sequence: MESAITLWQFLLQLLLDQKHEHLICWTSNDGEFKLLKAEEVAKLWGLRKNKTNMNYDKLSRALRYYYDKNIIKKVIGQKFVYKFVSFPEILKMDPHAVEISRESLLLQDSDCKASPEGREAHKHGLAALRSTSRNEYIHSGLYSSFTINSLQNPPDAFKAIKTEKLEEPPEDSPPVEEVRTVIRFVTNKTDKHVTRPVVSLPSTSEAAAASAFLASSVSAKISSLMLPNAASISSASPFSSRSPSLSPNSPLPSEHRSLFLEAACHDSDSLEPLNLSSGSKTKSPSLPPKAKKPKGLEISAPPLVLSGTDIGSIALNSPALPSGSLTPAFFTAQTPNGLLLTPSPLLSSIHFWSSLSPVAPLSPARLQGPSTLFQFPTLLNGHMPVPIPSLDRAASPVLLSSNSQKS
The following applies: protein: recombinant; tags: N-terminal GST; dsDNA, one strand shown. In short, it runs like this:
as §1

The target of test [9] is ETV5 (Homo sapiens, UniProt P41161 1-510). The settings on record: protein: recombinant; tags: N-terminal GST; dsDNA, one strand shown. In short, it runs like this: as §1
ETV5, sequence (P41161 whole entry): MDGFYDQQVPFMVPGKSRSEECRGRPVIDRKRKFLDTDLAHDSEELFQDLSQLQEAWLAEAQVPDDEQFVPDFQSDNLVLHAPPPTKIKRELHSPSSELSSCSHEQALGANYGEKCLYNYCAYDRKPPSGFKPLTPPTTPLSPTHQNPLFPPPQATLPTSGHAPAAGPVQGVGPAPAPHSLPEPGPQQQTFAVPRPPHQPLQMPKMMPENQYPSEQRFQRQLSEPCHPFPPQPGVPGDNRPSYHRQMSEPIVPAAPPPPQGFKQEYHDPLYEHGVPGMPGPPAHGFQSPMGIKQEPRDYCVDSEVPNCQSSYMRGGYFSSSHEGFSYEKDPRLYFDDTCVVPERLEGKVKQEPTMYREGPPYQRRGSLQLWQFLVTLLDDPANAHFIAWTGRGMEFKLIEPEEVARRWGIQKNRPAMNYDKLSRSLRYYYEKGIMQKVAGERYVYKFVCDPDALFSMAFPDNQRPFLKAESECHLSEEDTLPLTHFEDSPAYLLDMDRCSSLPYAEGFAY
Test [10] deals with HSF1 (Homo sapiens, UniProt Q00613 1-529). The settings on record: protein: recombinant; tags: N-terminal GST; chain copies: 3; dsDNA, one strand shown. In short, it runs like this: as §1
HSF1, sequence (Q00613 whole entry): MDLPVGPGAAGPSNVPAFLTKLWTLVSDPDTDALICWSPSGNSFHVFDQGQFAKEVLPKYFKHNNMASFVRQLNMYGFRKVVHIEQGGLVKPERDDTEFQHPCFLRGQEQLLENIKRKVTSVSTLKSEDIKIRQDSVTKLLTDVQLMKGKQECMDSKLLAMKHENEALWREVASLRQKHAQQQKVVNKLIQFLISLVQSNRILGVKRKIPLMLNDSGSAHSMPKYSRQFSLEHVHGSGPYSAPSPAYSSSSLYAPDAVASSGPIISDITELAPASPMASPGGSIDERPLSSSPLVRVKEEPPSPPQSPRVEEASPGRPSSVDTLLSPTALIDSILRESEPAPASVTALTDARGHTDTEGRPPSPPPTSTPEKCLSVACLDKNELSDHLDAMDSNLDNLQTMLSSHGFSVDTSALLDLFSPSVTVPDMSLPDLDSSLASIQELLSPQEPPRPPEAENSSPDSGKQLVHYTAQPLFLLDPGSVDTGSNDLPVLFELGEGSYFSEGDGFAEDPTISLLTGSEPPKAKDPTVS
Test [11] has as its target T7, SPIC (Homo sapiens, UniProt Q8N5J4 1-248).
T7 sequence: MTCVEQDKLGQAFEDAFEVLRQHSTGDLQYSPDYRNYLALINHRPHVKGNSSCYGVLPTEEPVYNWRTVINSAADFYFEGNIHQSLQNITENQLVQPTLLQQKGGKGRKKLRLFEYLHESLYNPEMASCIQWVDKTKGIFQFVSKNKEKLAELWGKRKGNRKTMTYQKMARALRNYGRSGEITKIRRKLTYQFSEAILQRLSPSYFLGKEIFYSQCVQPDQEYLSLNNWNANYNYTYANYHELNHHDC
The following applies: protein: recombinant; tags: N-terminal GST; dsDNA, one strand shown. In short, it runs like this:
as §1

The target in test [12] is ELF4 (Homo sapiens, UniProt Q99607 1-663). The settings on record: protein: recombinant; tags: N-terminal GST; dsDNA, one strand shown. The procedure, abridged: as §1
ELF4, sequence (Q99607 whole entry): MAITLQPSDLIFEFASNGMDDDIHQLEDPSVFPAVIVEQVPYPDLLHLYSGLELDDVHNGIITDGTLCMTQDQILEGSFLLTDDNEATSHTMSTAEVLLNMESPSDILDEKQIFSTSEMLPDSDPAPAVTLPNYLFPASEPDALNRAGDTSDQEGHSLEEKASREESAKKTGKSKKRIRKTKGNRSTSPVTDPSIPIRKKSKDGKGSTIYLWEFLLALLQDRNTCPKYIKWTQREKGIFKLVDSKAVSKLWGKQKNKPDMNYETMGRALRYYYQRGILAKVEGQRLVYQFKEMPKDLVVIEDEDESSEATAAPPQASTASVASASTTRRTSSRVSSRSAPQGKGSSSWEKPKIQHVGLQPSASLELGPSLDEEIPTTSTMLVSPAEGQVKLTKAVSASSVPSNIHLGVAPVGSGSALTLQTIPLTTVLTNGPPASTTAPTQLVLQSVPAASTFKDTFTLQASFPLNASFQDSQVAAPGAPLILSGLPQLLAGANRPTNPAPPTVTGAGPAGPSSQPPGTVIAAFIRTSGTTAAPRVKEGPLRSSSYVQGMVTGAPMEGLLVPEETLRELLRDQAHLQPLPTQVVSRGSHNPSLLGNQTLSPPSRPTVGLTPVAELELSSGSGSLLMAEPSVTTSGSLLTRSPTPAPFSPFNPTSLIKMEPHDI
Test [13] addresses T8, ELK4 (Homo sapiens, UniProt P28324-2 1-405).
T8 sequence: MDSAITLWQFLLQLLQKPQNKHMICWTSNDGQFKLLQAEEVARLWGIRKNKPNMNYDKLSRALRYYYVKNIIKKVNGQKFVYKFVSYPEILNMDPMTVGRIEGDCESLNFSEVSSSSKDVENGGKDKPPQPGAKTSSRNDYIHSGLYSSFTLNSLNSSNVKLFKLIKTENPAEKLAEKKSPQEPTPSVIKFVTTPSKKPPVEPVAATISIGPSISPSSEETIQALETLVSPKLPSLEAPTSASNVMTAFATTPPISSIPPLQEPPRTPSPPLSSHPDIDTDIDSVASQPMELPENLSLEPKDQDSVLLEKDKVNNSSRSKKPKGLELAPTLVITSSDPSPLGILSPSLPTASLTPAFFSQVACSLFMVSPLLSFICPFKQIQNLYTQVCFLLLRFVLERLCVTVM
The settings on record: protein: recombinant; tags: N-terminal GST; dsDNA, one strand shown. The procedure, abridged: as §1

Test [14] concerns the target T9, ETV2 (Homo sapiens, UniProt O00321 1-342).
T9 sequence: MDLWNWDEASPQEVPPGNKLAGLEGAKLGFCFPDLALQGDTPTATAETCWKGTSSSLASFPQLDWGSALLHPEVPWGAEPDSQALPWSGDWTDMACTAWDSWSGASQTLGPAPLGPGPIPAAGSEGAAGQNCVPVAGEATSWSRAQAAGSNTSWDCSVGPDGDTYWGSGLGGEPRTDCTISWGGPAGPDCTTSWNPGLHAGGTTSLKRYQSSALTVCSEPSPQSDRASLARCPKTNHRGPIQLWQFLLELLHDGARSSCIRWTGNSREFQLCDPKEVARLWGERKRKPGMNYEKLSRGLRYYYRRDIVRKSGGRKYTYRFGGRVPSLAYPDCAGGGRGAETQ
The following applies: protein: recombinant; tags: N-terminal GST; dsDNA, one strand shown. In short, it runs like this:
as §1

In test [15] the target is T10, ELF3 (Homo sapiens, UniProt P78545 1-371).
T10 sequence: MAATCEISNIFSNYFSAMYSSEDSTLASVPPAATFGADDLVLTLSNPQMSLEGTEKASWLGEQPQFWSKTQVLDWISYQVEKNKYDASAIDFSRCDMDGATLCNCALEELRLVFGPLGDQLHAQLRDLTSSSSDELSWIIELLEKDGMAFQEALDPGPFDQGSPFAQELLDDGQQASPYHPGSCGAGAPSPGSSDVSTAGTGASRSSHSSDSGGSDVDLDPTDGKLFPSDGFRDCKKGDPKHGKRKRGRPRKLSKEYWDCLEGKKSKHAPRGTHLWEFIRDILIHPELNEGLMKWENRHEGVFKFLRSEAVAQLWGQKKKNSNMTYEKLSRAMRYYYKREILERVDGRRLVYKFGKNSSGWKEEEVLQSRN
The settings on record: protein: recombinant; tags: N-terminal GST; dsDNA, one strand shown. The procedure, abridged:
as §1

In test [16] the target is ETV1 (Homo sapiens, UniProt P50549 1-477). The settings on record: protein: recombinant; tags: N-terminal GST; dsDNA, one strand shown. In short, it runs like this:
as §1

ETV1, sequence (P50549 whole entry): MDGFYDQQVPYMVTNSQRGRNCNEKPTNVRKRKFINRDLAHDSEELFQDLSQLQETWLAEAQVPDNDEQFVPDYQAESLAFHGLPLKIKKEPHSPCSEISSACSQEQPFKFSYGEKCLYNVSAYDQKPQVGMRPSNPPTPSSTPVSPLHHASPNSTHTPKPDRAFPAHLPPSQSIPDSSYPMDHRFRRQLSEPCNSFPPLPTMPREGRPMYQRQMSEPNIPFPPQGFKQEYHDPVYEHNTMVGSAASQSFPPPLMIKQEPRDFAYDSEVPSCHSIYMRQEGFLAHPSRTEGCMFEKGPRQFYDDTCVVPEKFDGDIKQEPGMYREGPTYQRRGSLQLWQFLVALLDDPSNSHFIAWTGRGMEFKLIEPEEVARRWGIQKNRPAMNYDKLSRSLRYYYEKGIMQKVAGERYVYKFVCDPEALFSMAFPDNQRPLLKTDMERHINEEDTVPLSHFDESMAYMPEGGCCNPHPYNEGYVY
SPIB, sequence (Q01892 whole entry): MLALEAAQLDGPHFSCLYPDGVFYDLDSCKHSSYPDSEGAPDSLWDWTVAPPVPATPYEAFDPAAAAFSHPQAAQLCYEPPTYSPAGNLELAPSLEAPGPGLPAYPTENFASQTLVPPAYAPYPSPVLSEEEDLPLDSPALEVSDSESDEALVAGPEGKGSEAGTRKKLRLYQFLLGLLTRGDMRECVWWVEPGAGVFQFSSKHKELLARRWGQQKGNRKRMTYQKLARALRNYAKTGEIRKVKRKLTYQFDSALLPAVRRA

For TCGACG, the binding signal in test [1] is 1.23 fold enrichment (6-mer frequency, TF over GST control); in [2], 1.14 fold enrichment (6-mer frequency, TF over GST control); in [3], 1.06 fold enrichment (6-mer frequency, TF over GST control); in test [4], 1.04 fold enrichment (6-mer frequency, TF over GST control); in test [5] it was 1.1 fold enrichment (6-mer frequency, TF over GST control); in test [6], 1.21 fold enrichment (6-mer frequency, TF over GST control). In addition, the binding signal was 1.05 fold enrichment (6-mer frequency, TF over GST control) in test [7]; 1.02 fold enrichment (6-mer frequency, TF over GST control) in [8]; 1.17 fold enrichment (6-mer frequency, TF over GST control) in test [9]; 1.15 fold enrichment (6-mer frequency, TF over GST control) in [10]; 1.07 fold enrichment (6-mer frequency, TF over GST control) in [11]; 1.08 fold enrichment (6-mer frequency, TF over GST control) in [12]. Further, the binding signal in [13] is 1.08 fold enrichment (6-mer frequency, TF over GST control); in [14], 1.18 fold enrichment (6-mer frequency, TF over GST control); in [15] it was 1.06 fold enrichment (6-mer frequency, TF over GST control); in test [16], 1.05 fold enrichment (6-mer frequency, TF over GST control).
